Values joined by “and” are separate entries in the source; they are usually repeats but may differ in a detail not shown here. Equal entries are not always repeated. Records with an inconclusive call do not appear. Entries that show only a call come without a potency. Where a structure was tested more than once in an assay, its records may differ in their call. Active and inactive are the calls of the source. Unless noted, calls follow the shape of the full dose curve.
Tests used:
[1] = Nuclear factor erythroid 2-related factor 2/antioxidant responsive element (Nrf2/ARE) small molecule agonists: qHTS cell viability counter screen in human keratinocytes (AID 1919968; active = well fitted cell-killing curve with a large enough effect in the repeat runs; also: nearly all actives have a fitted effect of over 55% in size; also: potency is read from the fitted curve at half-maximal effect)
In short: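 Stably transfected HaCaT (KeratinoSens), 1,500/well. Test agents in DMSO were applied for 23 h, 37 C/5% CO2. CellTiter-Fluor was incubated 1 h before the fluorescence read.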

[2] = Nuclear factor erythroid 2-related factor 2/antioxidant responsive element (Nrf2/ARE) small molecule agonists: luciferase reporter gene qHTS assay in human keratinocytes (AID 1919969); also: nearly all actives have a fitted effect of over 35% in size; also: potency is read from the fitted curve at half-maximal effect
[3] = biological target: Gonadotropin-releasing hormone receptor (Homo sapiens) (UniProt P30968); test: Human gonadotropin-releasing hormone receptor (GnRHR) small molecule agonists, calcium flux assay in GnRHR-HEK293 cells (AID 1920063); also: nearly all actives have a fitted effect of over 35% in size; also: potency is read from the fitted curve at half-maximal effect
Sequence of Gonadotropin-releasing hormone receptor (Homo sapiens) (P30968 whole entry, looked up): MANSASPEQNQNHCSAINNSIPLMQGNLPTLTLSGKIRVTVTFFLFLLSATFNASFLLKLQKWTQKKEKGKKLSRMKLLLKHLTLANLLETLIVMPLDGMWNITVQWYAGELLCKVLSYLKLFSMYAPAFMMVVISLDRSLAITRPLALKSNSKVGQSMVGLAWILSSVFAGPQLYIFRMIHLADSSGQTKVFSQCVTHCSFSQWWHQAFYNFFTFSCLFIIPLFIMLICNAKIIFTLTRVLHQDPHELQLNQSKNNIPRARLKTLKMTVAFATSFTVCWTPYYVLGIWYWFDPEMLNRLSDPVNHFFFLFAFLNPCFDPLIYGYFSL
In short: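 Stable human GnRHR HEK293 line. 18 h plating, then calcium dye for 1 h at 37 C. Agonist-mode compound addition from DMSO stocks; fluorescence monitored 3 min.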

[4] = G protein-coupled receptor (GPCR) small molecule agonists, calcium flux assay: HEK293 wild type cell line counter screen (AID 1920065)
In short: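 Following 18 h incubation at 37 C/5% CO2, plates got calcium dye for 1 h; compounds, ATP or DMSO were then pinned in and fluorescence followed kinetically (480/540 nm).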

[5] = p53 small molecule agonists, cell-based qHTS assay with human liver microsomes: qHTS cell viability counter screen (AID 1963579); also: nearly all actives have a fitted effect of over 45% in size; also: potency is read from the fitted curve at half-maximal effect
In short: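 p53RE-bla cells, 4,000/well, dosed 5 hours after plating, with human liver microsomes (0.5 mg/mL final) plus NADPH (0.5 mg/mL final), 16 hours at 37 C. Viability read as CellTiter-Glo luminescence after 30 min at room temperature.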

[6] = p53 small molecule agonists, cell-based qHTS assay with rat liver microsomes: qHTS cell viability counter screen (AID 1963580); also: nearly all actives have a fitted effect of over 45% in size; also: potency is read from the fitted curve at half-maximal effect
In short: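 Cytotoxicity counter screen: intracellular ATP read by CellTiter-Glo luminescence in the p53 reporter wells. HCT-116 p53RE-bla cells were treated for 16 h at 37 C alongside rat liver microsomes and NADPH, each 0.5 mg/mL final.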

[7] = p53 small molecule agonists, cell-based qHTS assay: qHTS cell viability counter screen (AID 1963581); also: nearly all actives have a fitted effect of over 45% in size; also: potency is read from the fitted curve at half-maximal effect
In short: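 qHTS counter screen: 16 h compound exposure at 37 C of p53RE-bla HCT-116 cells (4,000 per well, seeded 5 h prior), cell viability by ATP luminescence.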

[8] = biological target: 5-hydroxytryptamine receptor 2A (Homo sapiens) (UniProt P28223); test: 5-hydroxytryptamine receptor 2A (HTR2A) small molecule antagonists, cell-based qHTS assay (AID 1963586); also: nearly all actives have a fitted effect of over 45% in size
Sequence of 5-hydroxytryptamine receptor 2A (Homo sapiens) (P28223 whole entry, looked up): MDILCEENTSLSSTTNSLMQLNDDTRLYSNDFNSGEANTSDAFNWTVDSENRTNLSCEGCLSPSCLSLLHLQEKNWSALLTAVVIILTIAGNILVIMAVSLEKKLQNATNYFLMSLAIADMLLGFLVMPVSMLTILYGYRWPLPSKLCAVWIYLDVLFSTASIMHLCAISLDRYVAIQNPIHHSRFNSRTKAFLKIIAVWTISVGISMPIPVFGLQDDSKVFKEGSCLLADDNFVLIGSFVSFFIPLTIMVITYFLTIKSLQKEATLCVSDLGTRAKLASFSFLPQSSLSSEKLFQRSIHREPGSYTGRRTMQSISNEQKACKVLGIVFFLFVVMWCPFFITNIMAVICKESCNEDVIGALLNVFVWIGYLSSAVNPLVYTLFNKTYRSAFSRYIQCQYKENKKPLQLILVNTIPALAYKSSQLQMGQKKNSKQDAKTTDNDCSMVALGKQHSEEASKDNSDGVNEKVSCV
In short: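 CHO cells stably expressing human HTR2A were plated for 18 h at 37 C, then loaded with calcium dye for 1 h. Compounds were preincubated 5 min at room temperature before DOI (4 nM solution) was added. Kinetic fluorescence was read for 3 min.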

[9] = biological target: Muscarinic acetylcholine receptor M1 (Homo sapiens) (UniProt P11229); test: Cholinergic receptor muscarinic 1 (CHRM1) small molecule antagonists, cell-based qHTS assay (AID 1963588); also: nearly all actives have a fitted effect of over 40% in size; also: potency is read from the fitted curve at half-maximal effect
Sequence of Muscarinic acetylcholine receptor M1 (Homo sapiens) (P11229 whole entry, looked up): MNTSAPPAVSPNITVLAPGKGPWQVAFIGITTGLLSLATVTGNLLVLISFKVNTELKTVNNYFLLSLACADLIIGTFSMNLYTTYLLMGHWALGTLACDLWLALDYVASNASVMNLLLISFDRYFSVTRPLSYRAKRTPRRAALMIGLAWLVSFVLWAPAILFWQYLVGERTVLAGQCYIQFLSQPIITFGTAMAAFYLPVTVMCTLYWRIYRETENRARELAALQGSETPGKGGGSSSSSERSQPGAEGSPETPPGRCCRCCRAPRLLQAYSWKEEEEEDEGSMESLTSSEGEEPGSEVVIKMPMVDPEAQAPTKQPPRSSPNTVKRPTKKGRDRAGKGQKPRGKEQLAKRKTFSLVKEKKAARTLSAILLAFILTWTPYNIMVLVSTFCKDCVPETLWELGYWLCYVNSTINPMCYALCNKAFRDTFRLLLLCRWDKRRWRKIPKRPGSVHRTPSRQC
In short: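 Compounds were tested at 15 concentrations in three independent runs. Dye-loaded CHRM1-CHO cells were exposed 5 min at room temperature before stimulation by acetylcholine added at 50nM. Intracellular calcium was read kinetically on FDSS for 3 min.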

[10] = biological target: Muscarinic acetylcholine receptor M1 (Homo sapiens) (UniProt P11229); test: Cholinergic receptor muscarinic 1 (CHRM1) small molecule agonists, cell-based qHTS assay (AID 1963589); also: nearly all actives have a fitted effect of over 35% in size
In short: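 Kinetic fluorescence (1 s intervals) of calcium-sensitive dye in human M1 CHO cells after compound addition; cells pre-incubated 18 h at 37 C/5% CO2 and dye-loaded 1 h.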

[11] = cAMP Responsive Elements (CRE) small molecule agonists, cell-based qHTS assay (AID 1963590)
In short: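 Test agents in DMSO were incubated 3 h at 37 C/5% CO2 with CRE-bla HEK 293T cells seeded 18 h earlier; LiveBLAzer B/G FRET substrate was added and read after 2 h at room temperature.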

[12] = biological target: Beta-2 adrenergic receptor (Homo sapiens) (UniProt P07550); test: Adrenergic beta2 receptor (ADRB2) small molecule antagonists, cell-based qHTS assay (AID 1963592); also: series mostly up to about 92 µM; nearly all actives have a fitted effect of over 50% in size
Sequence of Beta-2 adrenergic receptor (Homo sapiens) (P07550 whole entry, looked up): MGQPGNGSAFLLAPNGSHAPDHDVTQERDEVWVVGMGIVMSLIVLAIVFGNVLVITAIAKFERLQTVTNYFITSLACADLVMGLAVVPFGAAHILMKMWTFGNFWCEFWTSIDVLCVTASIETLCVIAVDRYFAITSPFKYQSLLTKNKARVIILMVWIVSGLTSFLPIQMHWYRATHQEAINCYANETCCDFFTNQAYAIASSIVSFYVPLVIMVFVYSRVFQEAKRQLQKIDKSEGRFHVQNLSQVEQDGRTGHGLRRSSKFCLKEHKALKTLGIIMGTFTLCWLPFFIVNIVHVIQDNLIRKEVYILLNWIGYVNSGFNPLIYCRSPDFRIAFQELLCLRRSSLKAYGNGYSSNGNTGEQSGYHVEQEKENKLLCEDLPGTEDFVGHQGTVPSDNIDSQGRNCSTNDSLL
In short: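 Assay format: CHO-ADRB2 cells, 18-20hr seeding at 37C/5% CO2, then compound plus 1nM isoproterenol agonist mix for 0.5hr RT. Homogeneous time-resolved fluorescence cAMP detection after 1hr, expressed as 665/615 nm ratio.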

[13] = biological target: Beta-2 adrenergic receptor (Homo sapiens) (UniProt P07550); test: Adrenergic beta2 receptor (ADRB2) small molecule agonists, cell-based qHTS assay (AID 1963593);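 also: CHO cells stably overexpressing human ADRB2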
In short: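 CHO cells stably over-expressing ADRB2 were plated overnight at 37C, then dosed with compounds plus a stimulation mix containing 100uM IBMX and 25uM Ro-20-1724 for 0.5hr at room temperature. cAMP was measured by HTRF competition, 1hr.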

[14] = biological target: D(2) dopamine receptor (Homo sapiens) (UniProt P14416); test: Dopamine D2 receptor (DRD2) small molecule agonists, cell-based qHTS assay (AID 1963594); also: nearly all actives have a fitted effect of over 35% in size
Sequence of D(2) dopamine receptor (Homo sapiens) (P14416 whole entry, looked up): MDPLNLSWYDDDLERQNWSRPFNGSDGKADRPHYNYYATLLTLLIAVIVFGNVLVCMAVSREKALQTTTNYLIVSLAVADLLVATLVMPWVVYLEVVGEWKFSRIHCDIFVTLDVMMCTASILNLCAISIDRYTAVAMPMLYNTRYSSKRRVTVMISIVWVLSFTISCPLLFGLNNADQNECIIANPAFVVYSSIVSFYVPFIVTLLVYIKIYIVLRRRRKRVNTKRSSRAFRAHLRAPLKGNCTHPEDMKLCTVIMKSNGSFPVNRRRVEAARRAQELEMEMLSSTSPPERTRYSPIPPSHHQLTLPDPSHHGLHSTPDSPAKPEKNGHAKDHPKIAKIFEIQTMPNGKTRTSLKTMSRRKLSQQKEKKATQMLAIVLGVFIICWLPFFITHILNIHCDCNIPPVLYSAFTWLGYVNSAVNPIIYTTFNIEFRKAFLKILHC
In short: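 cAMP accumulation in DRD2-HEK293 cells measured by HTRF after 1 h detection; compounds added 10 min before NKH477 (200nM […]) forskolin-analogue stimulation, 30 min at room temperature, with Ro20-1724 present at 0.1 mM final.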

[15] = biological target: D(2) dopamine receptor (Homo sapiens) (UniProt P14416); test: Dopamine D2 receptor (DRD2) small molecule antagonists, cell-based qHTS assay (AID 1963595; active = well fitted inhibition curve with a large enough effect in the signal ratio in the repeat runs, with a control signal flat; the % refers to the signal ratio)
In short: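 Human DRD2 antagonist qHTS measuring cAMP by HTRF. The cells are exposed to compound for 10 min, then to NKH477 (200 nM) and quinpirole (12 nM) for 30 min at RT, with Ro20-1724 (0.1 mM) present throughout.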

[16] = biological target: 5-hydroxytryptamine receptor 2A (Homo sapiens) (UniProt P28223); test: 5-hydroxytryptamine receptor 2A (HTR2A) small molecule agonists, cell-based qHTS assay (AID 1963587); also: nearly all actives have a fitted effect of over 30% in size; also: potency is read from the fitted curve at half-maximal effect
In short: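 Kinetic calcium-flux fluorescence (2 min, 1 sec intervals) after compound addition in agonist mode. HTR2A-CHO cells were cultured 18 h, then dye-loaded 1 h at 37 C.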

[17] = cAMP Responsive Elements (CRE) small molecule antagonists, cell-based qHTS assay (AID 1963591; active = well fitted inhibition curve with a large enough effect in the signal ratio in the repeat runs, not every such curve was filed as active; the % refers to the signal ratio)
In short: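 Reporter line CRE-bla HEK 293T in dialyzed-FBS DMEM; cells preincubated 18 h, treated 3 h with compound plus NKH477 (0.25 uM final); LiveBLAzer FRET, 2 h RT.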

[18] = p53 small molecule agonists, cell-based qHTS assay with human liver microsomes (AID 1963577)
In short: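 p53RE-bla cells, 4,000/well, compound added after 5 h, with human liver microsomes 0.5 mg/mL and NADPH 0.5 mg/mL final; 16 h at 37 C, then LiveBLAzer 2 h RT, fluorescence.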

[19] = p53 small molecule agonists, cell-based qHTS assay with rat liver microsomes (AID 1963578)
In short: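 p53RE-bla cells, 4,000/well, pre-incubated 5 h, then given compounds plus rat liver microsomes (0.5 mg/mL final) and NADPH (0.5 mg/mL final). Incubation 16 h at 37 C; beta-lactamase reporter read by LiveBLAzer fluorescence after 2 h at room temperature.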

[20] = p53 small molecule agonists, cell-based qHTS assay (AID 1963582; active = well fitted activation curve with a large enough effect in the signal ratio in the repeat runs, not every such curve was filed as active; the % refers to the signal ratio)
In short: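 Measured: fluorescence from cleaved LiveBLAzer substrate. System: p53RE-bla cells, 16 h compound treatment at 37 C, 2 h substrate step at room temperature.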

Structure (SMILES)	Potency [1]	Potency [2]	Potency [3]	Potency [4]	Potency [5]	Potency [6]	Potency [7]	Potency [8]	Potency [9]	Potency [10]	Potency [11]	Potency [12]	Potency [13]	Potency [14]	Potency [15]	Potency [16]	Potency [17]	Potency [18]	Potency [19]	Potency [20]
CC[n+]1ccccc1	inactive	inactive	inactive	inactive	inactive	inactive	inactive	inactive	inactive	inactive	inactive	inactive	inactive	inactive	inactive					
CCCCCCCCCCCCCCCCCC(=O)O	inactive	48.2 µM (active) and inactive	inactive	inactive	inactive	inactive	inactive	inactive	inactive	inactive	inactive	inactive	inactive	inactive	inactive	inactive				
O=c1nc(O)n(Cl)c(=O)n1Cl	inactive	inactive	inactive	inactive	inactive	inactive		inactive	inactive	inactive	inactive	inactive	inactive	inactive		inactive	inactive			
O=c1[nH]c(=O)[nH]c(=O)[nH]1	inactive	inactive		inactive	inactive	inactive	inactive	inactive	inactive	inactive	inactive	inactive	inactive	inactive	inactive	inactive	inactive	inactive	inactive	inactive
CCCCCCCCCCCCCCCC[n+]1ccccc1	29.8 µM (active) [middle of 4 runs]	inactive	25.7 µM (active) and 38.9 µM (active) and 17.1 µM (active)	inactive	36.3 µM (active) and 40.2 µM (active) and inactive	42.7 µM (active) and inactive	45.8 µM (active) and inactive					inactive	inactive	inactive				inactive	inactive	inactive
O=C(O)c1nn(Cc2ccc(Cl)cc2Cl)c2ccccc12	inactive	inactive	inactive	inactive	inactive	inactive	inactive	inactive	inactive	inactive		inactive	inactive	inactive	inactive	inactive				
CCC(=O)C(CC(C)N(C)C)(c1ccccc1)c1ccccc1 (stereo unspecified)	inactive	inactive	inactive	inactive	inactive	inactive	inactive	inactive		inactive		inactive		inactive	inactive	inactive			inactive	
CC1CN1 (stereo unspecified)	inactive	inactive	inactive	inactive	inactive	inactive		inactive	3.75 µM (active)	inactive	inactive	inactive		inactive	inactive	inactive	inactive	inactive	inactive	inactive
CCC(=O)Nc1ccc(Cl)c(Cl)c1	inactive	inactive	inactive	inactive	inactive	inactive	inactive	inactive	inactive	inactive	inactive	inactive	inactive	inactive	inactive	inactive		inactive		
CC(C)N(C(=O)SCC(Cl)=C(Cl)Cl)C(C)C	inactive	inactive	inactive	inactive			inactive	inactive	23.4 µM (active)	inactive	inactive	inactive		inactive	inactive	inactive	inactive	inactive	inactive	
COP(=S)(OC)Oc1ccc(Sc2ccc(OP(=S)(OC)OC)cc2)cc1	inactive	inactive	inactive	inactive	inactive	inactive	inactive	inactive	inactive	inactive	inactive	inactive		inactive	inactive	inactive	inactive			inactive
O=S(=O)(c1ccc(O)cc1)c1ccc(O)cc1	inactive	inactive	inactive	inactive	inactive	inactive	inactive		inactive	inactive	inactive		inactive	inactive	inactive	inactive	inactive	inactive	inactive	inactive
CCCCCCCCCCCCCCn1cc[n+](C)c1	13.7 µM (active) and 27 µM (active) and inactive	inactive		inactive		16.3 µM (active) and 32.1 µM (active) and inactive	28.9 µM (active) and inactive	inactive	1.88 µM (active) and inactive	inactive	inactive	inactive	inactive	inactive	inactive	21.9 µM (active) and 30.6 µM (active) and inactive		inactive	inactive	inactive
CC(C)(C)OOC(=O)c1ccccc1	inactive	inactive		inactive	inactive	inactive	inactive		13.3 µM (active) and inactive	inactive	inactive	inactive	inactive	inactive	inactive		inactive	inactive	inactive	
[O]=[Cr][O][Cr]=[O]	inactive	inactive		inactive	inactive	inactive	inactive	inactive	inactive	inactive	inactive	inactive		inactive	inactive	inactive	inactive		inactive	inactive
CCN(CC)CCN1C(=O)CN=C(c2ccccc2F)c2cc(Cl)ccc21	inactive	inactive		inactive	inactive	inactive	inactive	inactive	inactive	inactive	inactive	inactive		inactive	inactive	inactive	inactive	inactive	inactive	inactive

Reference: PubChem BioAssay (Tox21)
